PubChem BioAssay (NCATS)
Records with an inconclusive call do not appear. A call without a number means that no potency is given here. The source made the active and inactive calls. Calls come from the whole dose curve; as a rule, active = well fitted cell-killing curve with a large enough effect; inconclusive = small, poorly fitted or top-dose-only effect; inactive = no such curve, though single readings can be large or run the other way. Residues, ends and D or L forms follow the SMILES beside them. *: point of attachment. Cbz = O=C(OCc1ccccc1)*

Test: qHTS of pediatric cancer cell lines to identify multiple opportunities for drug repurposing: Primary screen for NB-EBc1 cells (AID 1347095)
Conditions: NB-EBc1 neuroblastoma viability, CellTiter-Glo luminescence, 48 h; series mostly up to 46 µM
From the text: Drug repurposing or repositioning has been offered as a strategy for drug development in oncology programs. This approach has special potential for childhood cancers and other rare or orphan diseases, where the expected return on new drug development has been a disincentive to pharmaceuticals. […] In this project we exploit the poly-pharmacology of drugs to discover new indications via phenotypic screening of a panel of 19 well-characterized cell lines derived from solid tumors seen in children and adolescents. The goal is to identify approved drugs with previously unrecognized anticancer properties that has the potential to reveal new mechanisms and biological processes involved in carcinogenesis or drug resistance. We employed a titration-based paradigm (quantitative high-throughput screening or qHTS), where all compounds were tested at multiple concentrations for their effect on cell viability. Concentration-response curves (CRCs) were derived directly from the primary screen, and both potency and efficacy values were used to identify compounds with robust bioactivity profiles. We screened the NIH Chemical Genomics Center (NCGC) Pharmaceutical Collection (NPC) and Mechanism Interrogation Plate (MIPE) small molecule collections of approved and investigational compounds against these cell lines; and measured metabolically active cells after 48 hours of compound treatment as a proxy for cell viability. […] Assay Submitter: Nathalia J. Martinez, National Center for Advancing Translational Sciences, National Institutes of Health, Rockville, MD, USA; email: natalia.martinez@nih.gov Shen, M et al. Quantitative high-throughput phenotypic screening of pediatric cancer cell lines identifies multiple opportunities for drug repurposing. Oncotarget 2017 Dec 19;9(4):4758-4772. PMID 29435139.
The cells were obtained from University of North Carolina (UNC), Pediatric Preclinical Testing Program (PPT), and Coriell Institute (CI). qHTS cell viability assay: Cells were assayed in growth media at a density of 500-1,000 cells/well. Five microliters of cells were dispensed into 1,536-well, white, solid-bottom, TC-treated plates (Greiner Bio One) using a multidrop dispenser and incubated at 37 degrees C, 5% CO2, under a humidified atmosphere for 5 hours. Twenty-three nanoliters of compounds and controls (neutral control DMSO or positive control bortezomib at final concentration of 2.3 µM) were subsequently transferred by Kalypsys pintool. For primary screens, the MIPE collection was tested at 11-point dilutions (final concentrations range from 0.78 nM to 46 µM) and the NPC collection at 8-point dilutions (final concentrations range from 0.59 nM to 46 µM). Compounds tested in follow-up screens were assayed at 11-point dilutions. Cells were incubated for 48 hours, followed by addition of 3 µL of CellTiter-Glo (Promega). After a 15 min incubation at room temperature, samples were analyzed for luminescence intensity using a ViewLux High-throughput CCD imager equipped with clear filters.
Potency is the fitted concentration of half-maximal effect.

Compound | Potency | activity change, negative = cytotoxic
CN1[C@H]2CC(OC(=O)[C@@H](CO)c3ccccc3)C[C@H]1[C@H]1O[C@H]12 (stereo not given in full) | inactive | 
Cc1ccc(-n2[nH]c(C)c(N=Nc3cccc(-c4cccc(C(=O)O)c4)c3O)c2=O)cc1C | 6620 nM (active) | 
O=C(O)[C@H](CC(=O)N1C[C@@H]2CCCC[C@H]2C1)Cc1ccccc1 | inactive | 
Nc1nc(=O)n([C@H]2CSC(CO)O2)cc1F (stereo not given in full) | inactive | 
Cn1cc(CNCC2CCN(c3ncc(C(=O)NO)cn3)CC2)c2ccccc21 | 93.5 nM (active) | 
CC(C)N(CC[C@H](c1ccccc1)c1cc(CO)ccc1O)C(C)C | inactive | 
Nc1ccn(C2CO[C@H](CO)O2)c(=O)n1 (stereo not given in full) | inactive | 
CCCc1nc(C(C)(C)O)c(C(=O)O)n1Cc1ccc(-c2ccccc2-c2nn[nH]n2)cc1 | inactive | 
CC(=O)OC[C@@H]1O[C@@H](n2ccc(=O)[nH]c2=O)[C@H](OC(C)=O)[C@H]1OC(C)=O | inactive | 
CS(=O)(=O)N1CCc2c(-c3cnc(N)nc3)nc(N3CCOCC3)nc21 | 235 nM (active) | 
CC(O)(C#Cc1ccc2c(c1)N(c1nc(N)ncc1Cl)CC2)c1nccs1 (stereo not given) | inactive | 
CC[C@H]1OC(=O)[C@H](C)[C@@H](O[C@H]2C[C@@](C)(OC)[C@@H](O)[C@H](C)O2)[C@H](C)[C@@H](O[C@@H]2O[C@H](C)C[C@H](N(C)C)[C@@H]2O)[C@](C)(OC)C[C@@H](C)C(=O)[C@H](C)[C@@H](O)[C@]1(C)O | inactive | 
CCCCCCCCc1ccc(CCC(N)(CO)CO)cc1 | 16600 nM (active) | 
CC(C)[C@H](CO)Nc1nc(Nc2cccc(Cl)c2)c2ncn(C(C)C)c2n1 | 18700 nM (active) | 
CCOc1cc2ncc(C#N)c(Nc3ccc(OCc4ccccn4)c(Cl)c3)c2cc1NC(=O)C=CCN(C)C | 332 nM (active) | 
C=C1C(=O)O[C@H]2[C@@H]1CCC(C)=CCC[C@@]1(C)O[C@@H]21 | 5260 nM (active) | 
Cc1noc(-c2ccc(CSCCC(=O)O)cc2)c1NC(=O)OC(C)c1ccccc1Cl (stereo not given) | inactive | 
CC(C)C[C@@H](C=O)NC(=O)[C@H](CC(C)C)NC(=O)[C@H](CC(C)C)NC(=O)OCc1ccccc1 (Cbz-Leu-Leu-Leu-aldehyde) | 166 nM (active) | 
O=C1NC(O)CCN1[C@@H]1O[C@H](CO)[C@H](O)[C@H]1O (stereo not given in full) | inactive | 
Cc1ccc(O)c(C(CCN(C(C)C)C(C)C)c2ccccc2)c1 (stereo not given) | inactive | 

Compound | Potency | activity change, negative = cytotoxic
O=C(c1ccc(F)cc1)N1CCC[C@H](c2nc(-c3ccc(F)cc3)no2)C1 | inactive | 
CCN1CCN(C(=O)N[C@H](C(=O)N[C@@H]2C(=O)N3C(C(=O)O)=C(CSc4nnnn4C)CS[C@@H]23)c2ccc(O)cc2)C(=O)C1=O |  | 14.5% [at 9.22 µM] (inactive)
Cn1c(Nc2ccc(C(F)(F)F)cc2)nc2cc(Oc3ccnc(-c4ncc(C(F)(F)F)[nH]4)c3)ccc21 | 14800 nM (active) | 
CC[C@]12C=CCN3CC[C@@]4(c5cc([C@@]6(C(=O)OC)C[C@H]7C[C@@H](C(C)(F)F)CN(Cc8c6[nH]c6ccccc86)C7)c(OC)cc5N(C)[C@H]4[C@@](O)(C(=O)OC)[C@H]1OC(C)=O)[C@@H]32 | 11.8 nM (active) | 
CC(C)(C)[C@H](NC(=O)c1ccc(N)c(Cl)c1)C(=O)N1CCC[C@@H]1C(=O)N[C@H](C#N)CC(=O)O |  | 14.9% [at 4.84 µM] (inactive)
COc1cc([C@@H]2c3cc4c(cc3[C@H](O)[C@H]3COC(=O)[C@@H]23)OCO4)cc(OC)c1OC | 20.9 nM (active) | 
Cc1cnc(Nc2ccc(N3CCN(C)CC3)cc2)nc1Nc1cccc(S(=O)(=O)NC(C)(C)C)c1 | 1870 nM (active) | 
OCC(O)C(O)C(O)CO (stereo not given) | inactive | 
OC[C@@H](O)[C@@H](O)[C@H](O)[C@@H](O)CO | inactive | 
C[C@H](NC(=O)Cc1cc(F)cc(F)c1)C(=O)N[C@H](C(=O)OC(C)(C)C)c1ccccc1 | inactive | 
O=S(=O)(O)CCSSCCS(=O)(=O)O | inactive | 
CC[C@H]1OC(=O)[C@H](C)[C@@H](O[C@H]2C[C@@](C)(OC)[C@@H](O)[C@H](C)O2)[C@H](C)[C@@H](O[C@@H]2O[C@@H](C)C[C@H](N(C)C)[C@@H]2O)[C@](C)(O)C[C@@H](C)C(=O)[C@H](C)[C@@H](O)[C@]1(C)O | inactive | 
O=c1ccn([C@@H]2O[C@H](CO)[C@H](O)[C@@H]2F)c(=O)[nH]1 | inactive | 
CC(=O)N1CCN(c2ccc(OCc3nn(C)c(C)c3-c3cccc4c(CCCOc5cccc6ccccc56)c(C(=O)O)n(Cc5cccnc5)c34)cc2)CC1 | 418 nM (active) | 
C=C1C[C@@]2(O)O[C@@]3(C[C@H]2C(C)C)[C@H](C)CC[C@H]13 | inactive | 
C[C@@H]1[C@H](C)CC[C@]2(C(=O)O)CC[C@]3(C)C(=CC[C@@H]4[C@@]5(C)C[C@@H](O)[C@H](O)[C@@](C)(CO)[C@H]5CC[C@]43C)[C@@H]12 | inactive | 
C[C@H]1O[C@H](O[C@H]2[C@H](O)[C@@H](O)[C@@H](O[C@H]3[C@H](O)[C@@H](O)C(O)O[C@H]3CO)O[C@H]2CO)[C@H](O)[C@@H](O)[C@H]1N[C@H]1C=C(CO)[C@@H](O)[C@H](O)[C@@H]1O (stereo not given in full) | inactive | 
COc1cc(C(C)C)c(Oc2cnc(NC(CO)CO)nc2N)cc1I | 26400 nM (active) | 
CC(=O)O[C@H]1C[C@@H]2CC[C@H]3[C@H]4C[C@H]([N+]5(C)CCCCC5)[C@@H](OC(C)=O)[C@@]4(C)CC[C@@H]3[C@@]2(C)C[C@H]1N1CCCCC1 | inactive | 
CC(C)Oc1ccc(C(=O)N[C@H](CNC(=O)CN(C)C)Cc2ccc(-c3cn4cccc([C@H](C)O)c4n3)cc2)cc1Cl | 372 nM (active) | 
